Holding throughout (details): primary human HUVEC with PBMC; actives raise or lower the signal
Read-out in experiment [1]: Monocyte Chemoattractant Protein-1 (MCP1), CCL2 (gene 6347)
The experiment in a line: BSK_LPS_MCP1: BioMAP Diversity Plus: LPS Assay for Monocyte Chemoattractant Protein-1 (MCP1) Biomarker Activity (AID 2283081).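 For AC50: co-culture stimulated with LPS; secreted MCP-1 protein quantified by ELISA in culture supernatant.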 A digest of the protocol:
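HUVEC plus PBMC co-culture (human primary cells, LPS system) exposed to test chemical for 24 h; MCP-1 measured by ELISA. Bidirectional curve fitting against DMSO baseline; parallel SRB total-protein staining flags overt cytotoxicity.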

A short description of experiment [2]: BSK_LPS_PGE2: BioMAP Diversity Plus: LPS Assay for Prostaglandin E2 (PGE2) Biomarker Activity (AID 2283082).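 For AC50: secreted prostaglandin E2 measured by ELISA in LPS-stimulated co-culture.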 In a few lines: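 Primary human endothelial cells and blood mononuclear cells, co-cultured with LPS, receive test chemical; PGE2 ELISA follows at 24 h, with SRB-stained parallel cultures flagging cytotoxicity.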
Read-out in experiment [3]: Macrophage colony-stimulating factor (MCSF), CSF1 (gene 1435)
The experiment in a line: BSK_LPS_MCSF: BioMAP Diversity Plus: LPS Assay for Macrophage colony-stimulating factor (MCSF) Biomarker Activity (AID 2283083). In a few lines: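 Human umbilical vein endothelial cells co-cultured with peripheral blood mononuclear cells were exposed to compound for 24 h. M-CSF levels were measured by ELISA, and bidirectional curve fitting used DMSO as the negative control and baseline.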

Read-out in experiment [4]: Tissue Factor, F3 (gene 2152)
The experiment can be described thus: BSK_LPS_TissueFactor: BioMAP Diversity Plus: LPS Assay for Tissue Factor Biomarker Activity (AID 2283084). A digest of the protocol:
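Human umbilical vein endothelial cells co-cultured with peripheral blood mononuclear cells were dosed and stimulated with LPS. Cell-surface CD142 was quantified by ELISA at 24 h. Activity was fitted bidirectionally against DMSO baseline.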

Read-out in experiment [5]: Tumor necrosis factor (Homo sapiens) (UniProt P01375)
The experiment in a line: BSK_LPS_TNFa: BioMAP Diversity Plus: LPS Assay for Tumour Necrosis Factor alpha (TNFa) Biomarker Activity (AID 2283085).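 For AC50: TNFa protein level quantified by ELISA in the co-culture.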 A digest of the protocol: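 ELISA-based TNFa endpoint in a human endothelial–PBMC co-culture sampled 24 h post-exposure. Curves were fitted in both directions using DMSO as baseline of activity.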

Read-out in experiment [6]: Vascular cell adhesion molecule 1 (VCAM1), VCAM1 (gene 7412)
The experiment can be described thus: BSK_LPS_VCAM1: BioMAP Diversity Plus: LPS Assay for Vascular cell adhesion molecule 1 (VCAM1) Biomarker Activity (AID 2283086). In a few lines:
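Measured by ELISA: VCAM-1 in LPS-activated HUVEC/PBMC co-cultures 24 h after treatment. Values reflect bidirectional fitting with DMSO as baseline.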

Read-out in the next experiment: CD38, CD38 (gene 952)
The experiment can be described thus: BSK_SAg_CD38: BioMAP Diversity Plus: SAg Assay for CD38 Biomarker Activity (AID 2283087). In a few lines:
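Measures CD38 on a human endothelial/PBMC co-culture driven by SEB and TSST-1, 24 h after compound exposure, using ELISA with fluorescence detection; DMSO defines baseline for bidirectional curve fitting.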

Read-out in the next experiment: CD40, CD40 (gene 958)
The experiment in a line: BSK_SAg_CD40: BioMAP Diversity Plus: SAg Assay for CD40 Biomarker Activity (AID 2283088). A digest of the protocol: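 Human umbilical vein endothelial cells co-cultured with PBMC; CD40 levels measured by ELISA with fluorescence read-out 24 h after chemical dosing. Gain or loss of signal fitted bidirectionally against DMSO baseline.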

Read-out in experiment [7]: Monocyte Chemoattractant Protein-1 (MCP1), CCL2 (gene 6347)
The experiment can be described thus: BSK_SAg_MCP1: BioMAP Diversity Plus: SAg Assay for Monocyte Chemoattractant Protein-1 (MCP1) Biomarker Activity (AID 2283090). A digest of the protocol: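 Values derive from bidirectional fitting of ELISA-measured MCP1 against DMSO controls. Readings were taken 24 h after dosing human vascular endothelial cells co-cultured with peripheral blood mononuclear cells under superantigen stimulation.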

Read-out in another experiment: CD69, CD69 (gene 969)
The experiment can be described thus: BSK_SAg_CD69: BioMAP Diversity Plus: SAg Assay for CD69 Biomarker Activity (AID 2283089).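 For AC50: cell surface CD69 protein quantified by ELISA with fluorescence detection.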 A digest of the protocol:
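Values derive from bidirectional fitting relative to DMSO vehicle. Cells: umbilical vein endothelium plus peripheral blood mononuclear cells, treated 24 h before fluorescent ELISA for CD69.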

Several values for one entry are separate records, joined by “and”; a condition that tells them apart may be missing. Equal values may be shown once. Where a structure was tested more than once in an assay, its records may differ in their call. Activity calls are given as the source filed them. Rule for the calls: active = hit-call score of the fitted dose curve at least 0.9, where 1 is the maximum; inactive = score below 0.9.

For orientation: AC50 means the concentration at which the activity in the assay is half-maximal.

Sequence of Tumor necrosis factor (Homo sapiens) (P01375 whole entry, looked up): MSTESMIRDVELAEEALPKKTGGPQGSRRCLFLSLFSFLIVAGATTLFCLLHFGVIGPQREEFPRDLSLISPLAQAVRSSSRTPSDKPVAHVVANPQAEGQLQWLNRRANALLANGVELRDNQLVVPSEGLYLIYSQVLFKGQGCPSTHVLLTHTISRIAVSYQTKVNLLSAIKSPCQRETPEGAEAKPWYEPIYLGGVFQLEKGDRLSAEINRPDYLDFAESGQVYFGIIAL

As for `Nc1cc([N+](=O)[O-])cc(Cl)c1O`, the outcome in experiment [1], in experiment [2], in [3], in [4], in experiment [5] and in experiment [6] was inactive. For the same compound, the outcome is “inactive” in the experiment with CD38, CD38 (gene 952); “inactive” with CD40, CD40 (gene 958); “inactive” in experiment [7].
With `OCC(O)CC(F)(F)C(F)(F)C(F)(F)C(F)(F)C(F)(F)C(F)(F)C(F)(F)C(F)(F)F` (stereo not drawn), the result in experiment [1], in experiment [2], in [3], in experiment [4], in experiment [5] and in experiment [6] was inactive. For the same compound, the outcome in the experiment with CD38, CD38 (gene 952) is “inactive”; with CD40, CD40 (gene 958) it was “inactive”; in [7] it was “inactive”.
On to `Cc1ccc(S(=O)(=O)C(I)I)cc1`, for which the half-maximal activity concentration (AC50) is 3.77 µM (active) in experiment [1]; 2.3 µM (active) in experiment [3]; 3.07 µM (active) in experiment [4]; 3.03 µM (active) in experiment [6]; 2.99 µM (active) in the experiment with CD38, CD38 (gene 952); 2.98 µM (active) in the experiment with CD40, CD40 (gene 958). In addition, the AC50 is 3.25 µM (active) with CD69, CD69 (gene 969) and 3.7 µM (active) in experiment [7]. Moreover, the result in experiment [2] and in [5] was inactive.
Regarding `CCN(CC)c1ccc2c(c1)Oc1cc(N(CC)CC)ccc1C21OC(=O)c2ccccc21`, the outcome is “inactive” in experiment [1]; “inactive” in [2]; “inactive” in experiment [3]; “inactive” in experiment [5]; “inactive” in [6]; “inactive” in the experiment with CD38, CD38 (gene 952). Also, the outcome with CD40, CD40 (gene 958) is “inactive”; with CD69, CD69 (gene 969) it was “inactive”; in [7], “inactive”. Moreover, the AC50 in experiment [4] was 10 µM (active).
In the case of `O=C1c2c(O)ccc(Nc3ccc(CCO)cc3)c2C(=O)c2c([N+](=O)[O-])ccc(O)c21`, the AC50 in experiment [1] was 20 µM (active); in experiment [2] it was 29.4 µM (active); in experiment [3], 7.53 µM (active); in experiment [4], 3.97 µM (active); in experiment [6] it was 20 µM (active); with CD38, CD38 (gene 952) it was 20 µM (active). Moreover, the half-maximal activity concentration (AC50) was 25.9 µM (active) in the experiment with CD40, CD40 (gene 958) and 14.2 µM (active) with CD69, CD69 (gene 969). Moreover, the outcome in experiment [5] and in experiment [7] was inactive.
Consider `OCC(F)(F)C(F)(F)C(F)(F)C(F)(F)C(F)(F)C(F)(F)CO`, for which the outcome in [1], in experiment [2], in experiment [3], in experiment [4], in experiment [5] and in experiment [6] was inactive. Also, the outcome with CD38, CD38 (gene 952) was “inactive”; in the experiment with CD40, CD40 (gene 958) it was “inactive”; in experiment [7], “inactive”. In addition, the half-maximal activity concentration (AC50) in experiment [5] is 1.9 µM (active).
Take `OCCCCC(F)(F)C(F)(F)C(F)(F)C(F)(F)F`: the outcome in experiment [1], in experiment [2], in [3], in experiment [4], in experiment [5] and in [6] was inactive. Besides, the outcome with CD38, CD38 (gene 952) was “inactive”; in the experiment with CD40, CD40 (gene 958), “inactive”; in experiment [7] it was “inactive”.
Turning to `NS(=O)(=O)C(F)(F)C(F)(F)C(F)(F)C(F)(F)C(F)(F)C(F)(F)F`, the AC50 in [1] was 30 µM (active); in experiment [2], 10.7 µM (active) and 13.8 µM (active); in [6], 5.95 µM (active) and 46.8 µM (active); with CD38, CD38 (gene 952) it was 43.9 µM (active); in the experiment with CD40, CD40 (gene 958) it was 26.3 µM (active) and 30 µM (active); with CD69, CD69 (gene 969), 28.6 µM (active) and 32.5 µM (active). Besides, the outcome in experiment [1] was “inactive”; in experiment [3], “inactive”; in experiment [4], “inactive”; in the experiment with CD38, CD38 (gene 952) it was “inactive”; in experiment [7] it was “inactive”.
`NC(O)(C(F)(F)F)C(F)(F)F`: the outcome in experiment [1], in [2], in [3], in experiment [4], in [5] and in experiment [6] was inactive. The outcome is “inactive” with CD38, CD38 (gene 952); “inactive” in the experiment with CD40, CD40 (gene 958); “inactive” in [7].
With `C=CC(=O)OCC(F)(F)C(F)(F)C(F)(F)C(F)(F)C(F)(F)C(F)(F)C(F)(F)C(F)F`, the outcome was “inactive” in [1]; “inactive” in experiment [2]; “inactive” in experiment [3]; “inactive” in experiment [4]; “inactive” in experiment [6]; “inactive” with CD38, CD38 (gene 952). The outcome is “inactive” with CD40, CD40 (gene 958) and “inactive” in experiment [7]. The AC50 in experiment [2] was 13.9 µM (active); with CD40, CD40 (gene 958) it was 18.1 µM (active).
Take `NC(=O)C(F)(F)C(F)(F)C(F)(F)C(F)(F)C(N)=O`: the result in experiment [1], in experiment [2], in [3], in experiment [4], in experiment [5] and in experiment [6] was inactive. Moreover, the outcome in the experiment with CD38, CD38 (gene 952) was “inactive”; in the experiment with CD40, CD40 (gene 958), “inactive”; in experiment [7] it was “inactive”. Moreover, the AC50 in [3] is 0.393 µM (active).
As for `Brc1nc2ccccc2s1`, the result in experiment [1], in experiment [2], in [3], in experiment [4], in [5] and in experiment [6] was inactive. The outcome in the experiment with CD38, CD38 (gene 952) was “inactive”; with CD40, CD40 (gene 958), “inactive”; in experiment [7], “inactive”.
As to `O=S(=O)(O)CCC(F)(F)C(F)(F)C(F)(F)C(F)(F)C(F)(F)C(F)(F)C(F)(F)C(F)(F)F`, the outcome in experiment [1] is “inactive”; in experiment [3] it was “inactive”; in experiment [4], “inactive”; in [6] it was “inactive”; with CD38, CD38 (gene 952), “inactive”; with CD40, CD40 (gene 958), “inactive”. Also, in [7], the outcome was inactive. Also, the AC50 in [2] is 30 µM (active) and 40.9 µM (active); in experiment [3] it was 51.4 µM (active); in experiment [6] it was 5.95 µM (active); with CD38, CD38 (gene 952) it was 15.6 µM (active).
Take `CCN(CCO)S(=O)(=O)C(F)(F)C(F)(F)C(F)(F)C(F)(F)C(F)(F)C(F)(F)C(F)(F)C(F)(F)F`: the concentration at half-maximal activity (AC50) is 21.8 µM (active) in experiment [1]; 7.7 µM (active) in experiment [3]; 10.8 µM (active) and 15 µM (active) in [4]; 30 µM (active) and 35.9 µM (active) in [6]; 35.9 µM (active) and 29.9 µM (active) with CD38, CD38 (gene 952); 22.8 µM (active) and 46 µM (active) with CD40, CD40 (gene 958). Moreover, the AC50 in experiment [7] was 18.8 µM (active) and 18.3 µM (active). The outcome in experiment [1], in [2], in [3] and in experiment [5] was inactive.
As for `NCC(F)(F)C(F)(F)C(F)(F)C(F)(F)C(F)(F)C(F)(F)F`, the AC50 in experiment [1] is 19.9 µM (active). Further, the result in experiment [1], in experiment [2], in experiment [3], in experiment [4], in experiment [5] and in [6] was inactive. Also, the outcome with CD38, CD38 (gene 952) is “inactive”; in the experiment with CD40, CD40 (gene 958), “inactive”; in experiment [7], “inactive”.

(Values after PubChem BioAssay (EPA / NIEHS).)
